The campaign covered roughly 5,500 compounds. About 2,000 (36%) were called active. About 18% were inconclusive and are not listed. Rule as the data show it: active = normalized growth mostly below about 0.91 (no sharp cut-off); inconclusive = no clear call, values can overlap the other calls; inactive = mostly above about 0.92. This is one part of the list.
Experiment: chemical genetic growth profiling, strain panel (AID 1159580);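 also: tested at 20 µM; growth read once vehicle control cultures reached saturation at 30 °C; 1 = growth at the plate median or of vehicle wells; lower values mean less growth of the strain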
Conditions: S. cerevisiae deletion strains, growth OD

Measured: normalized growth

OC(CN1CCC(Cc2ccc(F)cc2)CC1)c1ccc(Cl)cc1 (centres undefined)
inactive: locus YAL040C, strain CLN3, active compounds read low 0.991 | locus YCL061C, strain MRC1 (second series), active compounds read low 0.997 | locus YDR150W, strain NUM1, active compounds read low 0.999 | locus YDR363W, strain ESC2, active compounds read low 1.05 | locus YER002W, strain NOP16, active compounds read low 1.03 | locus YGR229C, strain SMI1, active compounds read low 1.07 | locus YJR075W, strain HOC1, active compounds read low 1.01 | locus YMR263W, strain SAP30, active compounds read low 0.992 | locus YNL128W, strain TEP1, active compounds read low 1.01 | locus YNL175C, strain NOP13, active compounds read low 1 | locus YNL197C, strain WHI3, active compounds read low 1.01 | locus YNL224C, strain SQS1, active compounds read low 1 | locus YOR083W, strain WHI5 (second series), active compounds read low 1.05 | locus YPL055C, strain LGE1, active compounds read low 1.01

— PubChem BioAssay AID1159580 (chemical genetic matrix, 2015)
